OTUD3 inh – inhibitors of human OTUD3 deubiquitinase; Q5T2D3; purified OTUD3, Ub-rhodamine fluorescence, 2 h; inhibition, % at 25 µM; 47,000 compounds, 0.7% hits; AID 1645858
Target sequence (Q5T2D3 whole entry, looked up): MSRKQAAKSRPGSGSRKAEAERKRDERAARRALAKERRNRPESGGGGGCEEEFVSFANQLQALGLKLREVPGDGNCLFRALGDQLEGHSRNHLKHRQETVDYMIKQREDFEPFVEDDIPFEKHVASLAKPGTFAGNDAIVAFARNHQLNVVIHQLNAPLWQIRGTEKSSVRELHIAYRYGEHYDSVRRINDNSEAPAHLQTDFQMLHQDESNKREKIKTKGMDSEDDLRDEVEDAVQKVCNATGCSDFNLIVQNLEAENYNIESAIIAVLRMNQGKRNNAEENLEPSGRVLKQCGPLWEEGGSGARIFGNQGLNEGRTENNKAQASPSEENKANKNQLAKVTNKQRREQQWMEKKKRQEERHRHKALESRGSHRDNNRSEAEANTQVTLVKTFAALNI
USP17 block – inhibitors of human USP17 deubiquitinase | A8MUK1 | purified USP17, Ub-rhodamine cleavage fluorescence, 3 h | inhibition, % at 50 µM | 47,000 compounds, 6.5% hits
USP28 block – inhibitors of human USP28 deubiquitinase; Q96RU2; purified USP28, Ub-rhodamine cleavage fluorescence, 30 min; inhibition, % at 25 µM; 47,000 compounds, 3% hits; AID 1645857
USP30 inh – human USP30 deubiquitinase inhibition. inhibition, % at 25 µM. 47,000 compounds, 5.3% hits. Q70CQ3. purified USP30, Ub-rhodamine cleavage fluorescence. AID 1645860
Numbers stand for hits. Hits are enriched below; roughly 12% of the tested compounds scored in any of these assays. Cut-off read from the data, not from the text of the source: active = inhibition above about 30%; inactive = the rest.

Results for COc1cc(OC)cc(C(=O)Nc2cccc(N3CCCC3=O)c2)c1 ?
OTUD3 inh: inactive; USP17 block: inactive; USP28 block: inactive; USP30 inh: inactive

What do the screens show for `COc1ccccc1[C@]1(C(=O)N2CCOCC2)C[C@H]1COc1ccccc1`?
OTUD3 inh: inactive; USP17 block: inactive; USP28 block: inactive; USP30 inh: inactive

Results for CN(C)C(=O)N1CCC2(CC1)CN(C(=O)c1ccc3[nH]ccc3c1)Cc1ccccc1O2 ?
OTUD3 inh: inactive; USP17 block: inactive; USP28 block: inactive; USP30 inh: inactive

Results for CCCC(=O)c1c[nH]c(C(=O)NCc2cccnc2)c1 ?
OTUD3 inh: inactive; USP17 block: inactive

How did COc1ccc(C(=O)Nc2ccc(-c3nc4ccccc4[nH]3)cc2)cc1S(=O)(=O)N1CCOCC1 do in these assays?
OTUD3 inh: inactive; USP17 block: 51; USP28 block: inactive; USP30 inh: 50

How did Cc1cc2nc(Oc3cccc(C(F)(F)F)c3)c3ccccc3n2n1 do in these assays?
OTUD3 inh: inactive; USP17 block: 35; USP28 block: inactive; USP30 inh: 49

What do the screens show for `CSc1cccc(C(=O)Nc2ccc(-c3nc4ccccc4[nH]3)cc2)c1`?
OTUD3 inh: inactive; USP17 block: 63; USP28 block: inactive; USP30 inh: 32

What do the screens show for `COc1ccc(NC(=O)CSc2ncnc3c2oc2ccccc23)c(OC)c1`?
OTUD3 inh: inactive; USP17 block: 32.1; USP28 block: inactive; USP30 inh: inactive

Results for COc1cc(/C=C(/C(=O)O)c2ccc(-c3ccccc3)cc2)cc(OC)c1OC ?
OTUD3 inh: inactive; USP17 block: 38; USP28 block: inactive; USP30 inh: inactive

What do the screens show for `c1cncc(-c2cnc3sc(NCC4CC4)nn23)c1`?
OTUD3 inh: inactive; USP17 block: inactive; USP28 block: inactive; USP30 inh: inactive

What do the screens show for `CCCOc1cccc(C(=O)Nc2ccc(-n3cnnn3)cc2)c1`?
OTUD3 inh: inactive; USP17 block: 51; USP28 block: 47; USP30 inh: 83

How did Cc1cc(C)nc(NC(=O)c2ccn(COc3ccc(F)cc3)n2)c1 do in these assays?
OTUD3 inh: inactive; USP17 block: inactive; USP28 block: inactive; USP30 inh: 32

Results for O=c1[nH]c(C2CCN(S(=O)(=O)c3ccc(S(=O)(=O)NC4CCCCC4)cc3)CC2)nc2c1nnn2Cc1ccc(F)cc1 ?
OTUD3 inh: inactive; USP17 block: 47; USP28 block: 44; USP30 inh: 40

Results for Cc1ccc(C)c(S(=O)(=O)N2CCN(C(C)c3nc4ccccc4c(=O)[nH]3)CC2)c1 (centres undefined) ?
OTUD3 inh: inactive; USP17 block: inactive; USP28 block: inactive; USP30 inh: inactive

How did CCCCN1Cc2sc(NC(=O)Nc3ccccc3C)nc2C1=O do in these assays?
OTUD3 inh: inactive; USP17 block: inactive; USP28 block: inactive; USP30 inh: inactive

How did O=C(NC1CCC1)[C@H]1C[C@@H]2CN(S(=O)(=O)c3ccccc3)C[C@H]1O2 do in these assays?
OTUD3 inh: inactive; USP17 block: inactive; USP28 block: inactive; USP30 inh: inactive

Results for COc1ccccc1NC(=O)C1=C(C)Nc2nnnn2C1c1cccnc1 (centres undefined) ?
OTUD3 inh: inactive; USP17 block: inactive; USP28 block: inactive; USP30 inh: inactive

How did Cc1noc(C2CN(C(=O)/C=C/c3ccc4c(c3)OCO4)C2)n1 do in these assays?
OTUD3 inh: inactive; USP17 block: inactive; USP28 block: inactive; USP30 inh: 33

How did Cc1ccc(Nc2nc(O)c(CC(=O)Nc3ccc(C)cc3C)s2)cc1 do in these assays?
OTUD3 inh: inactive; USP17 block: 37; USP28 block: inactive; USP30 inh: inactive

How did COc1ccc(C(NC(=O)c2nc3n(n2)-c2ccccc2S(=O)(=O)N3)C(C)C)cc1 (centres undefined) do in these assays?
OTUD3 inh: inactive; USP17 block: 33; USP28 block: inactive; USP30 inh: inactive

How did O=C1c2c(O)ccc(O)c2C2(Oc3cccc4cccc(c34)O2)C2OC12 (centres undefined) do in these assays?
OTUD3 inh: 68; USP17 block: 97; USP28 block: 72; USP30 inh: 89

What do the screens show for `O=C(COc1ccc(F)cc1)Oc1ccc(-n2cnnn2)cc1`?
OTUD3 inh: inactive; USP17 block: inactive; USP28 block: inactive; USP30 inh: 30.4

What do the screens show for `O=S(=O)(Nc1cccn2nc(C3CC3)nc12)c1ccc(F)cc1`?
OTUD3 inh: inactive; USP17 block: inactive; USP28 block: inactive; USP30 inh: inactive

Results for Cc1cc(=O)oc2cc(NC(=O)c3ccc(-n4cnnn4)cc3)ccc12 ?
OTUD3 inh: inactive; USP17 block: 43.6; USP28 block: inactive; USP30 inh: inactive

How did Cc1ccc(OC(=O)c2cn(-c3ccccc3)nc2-c2cccnc2)cc1 do in these assays?
OTUD3 inh: inactive; USP17 block: 55.4; USP28 block: inactive; USP30 inh: 45.1

Results for O=C(Nc1ccc(-n2cccc2)cc1)c1ccc(Cl)cc1Cl ?
OTUD3 inh: inactive; USP17 block: inactive; USP28 block: inactive; USP30 inh: inactive

Results for COc1c2n(c3ccccc13)[C@@]1(O)C(=O)N(C)C(=O)[C@@]1(O)c1c-2n(C)c2ccc(Cl)cc12 ?
OTUD3 inh: 50; USP17 block: 59; USP28 block: 42; USP30 inh: inactive

Results for Cc1ccc(C(C)C)cc1OCCOCCN1CCNCC1 ?
OTUD3 inh: inactive; USP17 block: inactive; USP28 block: 60; USP30 inh: inactive

How did O=C(NCCc1ccc(Cl)cc1Cl)c1ccc2c(=O)n3c(nc2c1)CCCCC3 do in these assays?
OTUD3 inh: inactive; USP17 block: inactive; USP28 block: inactive; USP30 inh: inactive

Results for O=C(CCC(=O)c1ccc(F)cc1)Nc1ccccc1F ?
OTUD3 inh: inactive; USP17 block: inactive; USP28 block: inactive; USP30 inh: inactive

How did Clc1ccc(Oc2nc3ccccc3c3nnc(-c4ccc(Br)cc4)n23)c(Cl)c1 do in these assays?
OTUD3 inh: inactive; USP17 block: 36.7; USP28 block: inactive; USP30 inh: inactive

Results for CCc1ccc(NC(=O)Cc2nc(-c3ccc(O)cc3O)cs2)cc1 ?
OTUD3 inh: inactive; USP17 block: 38

Results for CC(=O)N1CCn2c(nnc2C2CCNCC2)C1 ?
OTUD3 inh: inactive; USP17 block: inactive; USP28 block: inactive; USP30 inh: inactive

Results for Cc1ccc(Cn2nnc3c(=O)[nH]c(C4CCN(S(=O)(=O)c5ccc(S(=O)(=O)NC6CCCCC6)cc5)CC4)nc32)cc1 ?
OTUD3 inh: inactive; USP17 block: inactive; USP28 block: inactive; USP30 inh: inactive

How did CC(C)NC(=O)Cn1cnn2cc3c(c2c1=O)CCCC3 do in these assays?
OTUD3 inh: inactive; USP17 block: inactive; USP28 block: inactive; USP30 inh: inactive

Results for CCC(CC)C(=O)c1c[nH]c(C(=O)NCc2cccs2)c1 ?
OTUD3 inh: inactive; USP17 block: inactive; USP28 block: inactive; USP30 inh: 38

What do the screens show for `Clc1ccc(-c2cnc3sc(NCCc4ccccn4)nn23)cc1`?
OTUD3 inh: inactive; USP17 block: inactive; USP28 block: inactive; USP30 inh: inactive

How did Cc1ccccc1-c1noc(COc2ccc(C(N)=O)cc2)n1 do in these assays?
OTUD3 inh: inactive; USP17 block: inactive; USP28 block: 40; USP30 inh: inactive

What do the screens show for `Cc1nn2c(N3CCOCC3)cc(C(C)(C)C)nc2c1-c1ccccc1Cl`?
OTUD3 inh: inactive; USP17 block: inactive; USP28 block: inactive; USP30 inh: inactive
